# Measured values taken from PubChem BioAssay (NCI).
# This is part of a sample that, as a whole, favours compounds with a hit. Of some 83,000 tested, about 20% had one in any assay.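 A percent growth of 40 corresponds to 60% growth inhibition; 0 means no net growth; -100 means all cells died. Active threshold: below 10.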 A number with no mark means an inactive call. Calls of active or inactive are those of the source.
# Assays:
# Test in all cases: NCI-60 one-dose screen, 48 h (100 = growth as untreated, 0 = no growth, -100 = all killed)
# Conditions in all cases: 10 µM unless noted
# HCT-15 colon = test system: HCT-15 colon
# HT29 colon = test system: HT29 colon
# SNB-75 CNS = test system: SNB-75 CNS
# SNB-19 CNS = test system: SNB-19 CNS
# U251 CNS = test system: U251 CNS
# PC-3 prostate = test system: PC-3 prostate
# SK-MEL-5 melanoma = test system: SK-MEL-5 melanoma
# UACC-62 melanoma = test system: UACC-62 melanoma
# LOX IMVI melanoma = test system: LOX IMVI melanoma
# SK-MEL-28 melanoma = test system: SK-MEL-28 melanoma
SMILES,growth (HCT-15 colon),growth (HT29 colon),growth (SNB-75 CNS),growth (SNB-19 CNS),growth (U251 CNS),growth (PC-3 prostate),growth (SK-MEL-5 melanoma),growth (UACC-62 melanoma),growth (LOX IMVI melanoma),growth (SK-MEL-28 melanoma)
CC(=O)/C(=C\c1c(-c2ccccc2)[nH]c2ccccc12)S(C)(=O)=O,19.3%,4.54% (active),-28.8% (active),23.2%,15.3%,21.6%,-6.28% (active),17.5%,33.1%,34.4%
Cc1ccc(C2=Nc3c(N)ncnc3NC(c3cccc(Nc4ccnc5cc(C(F)(F)F)ccc45)c3)C2)cc1 (stereo not given),6.14% (active),5.98% (active),21.7%,43.6%,31.1%,16.1%,12.1%,48.7%,26.7%,52.3%
NC(=O)c1ccc(-c2c3ccccc3cc3c2ccc2ccccc23)cc1,28.3%,-19.4% (active),42.5%,60.9%,42.5%,54.4%,40.8%,33.4%,33.3%,60%
O=C(O)c1cn(C2CC2)c2cc(N3CCN(C(=O)N(c4ccccc4)c4nc(-c5ccccc5)cs4)CC3)c(F)cc2c1=O,6.28% (active),4.23% (active),-9.1% (active),15.7%,12.6%,8.6% (active),-61.3% (active),-4% (active),-23.6% (active),36.1%
O=C(Nc1cccc(-c2ccc(N3CCOCC3)nn2)c1)Nc1cccc(C(F)(F)F)c1,68.3%,91.2%,111%,86.6%,71.2%,31.4%,41.9%,43.2%,70.2%,88.7%
O=C(/C=C/c1cccs1)Nc1ncc(Cc2ccccc2F)s1,27.1%,8.61% (active),-7.95% (active),28.9%,17%,29.6%,6.05% (active),16.8%,20.4%,54.4%
COC(=O)CC[C@H](C)[C@H]1CC[C@H]2[C@@H]3CC[C@@H]4CC5(CC[C@]4(C)[C@H]3CC(=O)[C@]12C)Nc1ccccc1NC5=NC(C)(C)C (stereo not given in full),51.4%,69.8%,71.1%,81.5%,48.3%,56.5%,77.5%,57.9%,47.4%,89.2%
CCCCn1c(=O)[nH]c(N)c([C@@H]2c3c([nH]c(=O)n(CCCC)c3=O)Oc3ccc4ccccc4c32)c1=O,6.62% (active),-44.2% (active),87.1%,64.2%,-20.7% (active),24.4%,67%,80.1%,-76.2% (active),44%
N#CC1=C(N)Oc2c(sc3c(Br)cccc23)C1c1ccc(Cl)cc1 (stereo not given),8.47% (active),-14.2% (active),4.29% (active),37%,7.28% (active),17.3%,17.3%,10.3%,23.3%,44.8%
O=S(=O)(c1ccccc1)n1cc2c(c1)-c1nc(Nc3ncccn3)sc1CC2,68.7%,66.2%,-16% (active),78.5%,46.2%,65.5%,35.4%,63.6%,10.1%,73.9%
COc1cc2c(c(OC)c1OC)CCC(c1cccc(NC(=O)c3ccc(Br)cc3)c1)O2 (stereo not given),85.2%,77.4%,86%,86%,90%,60.5%,71.4%,60.6%,90.4%,89.7%
OCCn1cc(-c2nc(-c3c[nH]c4ncccc34)cs2)c2ccccc21,55.9%,95%,55.2%,88.1%,78.9%,61.8%,77.5%,69.9%,77.7%,104%
O=C(O)c1cn(C2CC2)c2cc(N3CCN(Cc4ccc5ccccc5c4O)CC3)c(F)cc2c1=O,9.69% (active),-32.4% (active),-14.4% (active),78.3%,45.8%,39.3%,61.6%,38.8%,40.1%,38.6%
S=c1sc2c(Cl)nc(-c3cccnc3)nc2n1-c1ccccc1,-32.6% (active),-53.8% (active),57.1%,25.2%,7.95% (active),1.75% (active),76.3%,-10.2% (active),-52% (active),-58.2% (active)
COc1ccc(C2=C(Br)C(=O)c3nc(C)ccc3C2=O)cc1,93.1%,110%,93.8%,94.9%,94%,80%,91.6%,88.5%,95.4%,107%
Cc1cccc(/C=C/c2c(C(=O)/C=C/c3ccccc3)c(C)nc3ccccc23)c1,-58.8% (active),-24.2% (active),-9.89% (active),-80.5% (active),-94.1% (active),8.27% (active),-58.1% (active),-67.3% (active),-86.1% (active),-61.8% (active)
COc1cc(-c2nc3sccn3c2-c2ccnc(NCCNS(=O)(=O)c3ccccc3)n2)ccc1F,52.1%,24.6%,59.4%,67.6%,61%,30.9%,19%,25.8%,41.4%,63.7%
CCCC/C=C/[C@@H]1C[C@H]1CCO,97.7%,97.2%,90.3%,96.3%,101%,95.5%,99.3%,92.4%,98.2%,98.1%
CCOc1ccc(NC(=O)CSc2oc(-c3ccccc3)nc2S(=O)(=O)c2ccc(C)cc2)cc1,63.8%,50.9%,45.3%,70.7%,41.2%,62.3%,81.2%,66.2%,54.1%,79.3%
C#CCOC(=O)/C=C/c1cn(-c2ccccc2)nc1-c1ccc(OC)cc1,94.1%,83.2%,66.6%,99.5%,83.1%,83.4%,92%,85.4%,83.6%,115%
c1ccc2cc(C[n+]3ccn(CCCCCCCCCCn4cc[n+](Cc5ccc6ccccc6c5)c4)c3)ccc2c1,50.5%,-32.5% (active),-1.15% (active),22.8%,11.7%,7.04% (active),-56.4% (active),16.9%,-53.9% (active),20.6%
CC(C)(C)[Si](C)(C)OC1[C@@H](CNC(=O)NC(=O)NC(N)=O)O[C@@H](n2cnc3c(NC(=O)Nc4ccccc4)ncnc32)[C@H]1O[Si](C)(C)C(C)(C)C (stereo not given in full),94.8%,10.5%,84.1%,98.3%,69.1%,41.5%,91.8%,87.8%,56%,63.5%
Cc1cc(N2CCN(CCNc3ccnc4cc(Cl)ccc34)CC2)nc(N2CCOCC2)n1,27.4%,20.7%,88.3%,89.9%,64.5%,65.1%,25.4%,60.2%,13.7%,77.5%
CCCOC(=O)Nc1nc2ccc(SCC(C)C)cc2s1,26.6%,15.9%,28.6%,53.9%,49.2%,45.9%,27.6%,18.9%,40.8%,64.9%
COc1ccc(C(=O)C/C(=C\c2ccc(Cl)cc2)C(=O)NCc2ccccc2)cc1,47%,82.1%,100%,85.5%,70.6%,56.4%,93.4%,67.3%,77.9%,91.2%
Clc1ccc2c(NC3CCC(N4CCOCC4)CC3)ccnc2c1 (stereo not given),93.5%,84.7%,82.7%,79.3%,81.1%,62.3%,53.4%,77.4%,68.6%,97.3%
COc1ccc2cc1Oc1ccc(cc1)C[C@H]1c3c(cc4c(c3Oc3cc5c(cc3OC)CCN(C)[C@@H]5C2)OCO4)CCN1C,27%,4.38% (active),71.4%,75.9%,26.8%,43.9%,-97% (active),34.4%,-41.7% (active),-54.9% (active)
